Measured values from PubChem BioAssay AID1626 (SRMLSC, 2009).
“And” between values parts separate entries of the source, which are not always exact repeats. Equal values may be shown once. Hit rate of the full screen: of about 220,000 compounds, about 2,000 (0.91%) were called active. Another 2% or so got no clear call; they are omitted. A selection follows. Potency and affinity values are given separately. A number with no mark means an inactive call. Cut-off read from the data, not from the text of the source: inconclusive = inhibition above about 80% without an active follow-up result; inactive = below that; test concentration not stated here.

assay: M. tuberculosis H37Rv growth inhibitors, H37Rv strain (AID 1626); conditions: hits give high values, concentration not given here;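 note: bacteria incubated seven days before Alamar blue readout; 0% = bacteria only wells and 100% = bacteria with antibiotic wells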

Row | Compound | inhibition
1 | CCOC(=O)C1CCCc2c1[nH]c1c(C(=O)O)cccc21 (centres undefined) | -6.94%
2 | CCOC(=O)c1ccc2[nH]c3c(c2c1)CCCC3C(=O)OCC (centres undefined) | -4.38%
3 | CCOc1ccc(S(=O)(=O)N/N=C2/CC(c3ccccc3)Oc3ccccc32)cc1 (centres undefined) | -11.9%
4 | COC(=O)C1C(c2ccccc2)C=CC(c2ccccc2)C1C(=O)O (centres undefined) | 1.24%
5 | COC1=C(Nc2ccc(C)cc2)C(=O)c2ccccc2C1=O | 12.8%
6 | O=C1C(Nc2ccccc2)=C(NS(=O)(=O)c2ccccc2)C(=O)c2ccccc21 | 8.84%
7 | O=C1C=C(Nc2ccc(O)cc2)C(=O)c2ccccc21 | 5.07%
8 | O=C1C(Nc2ccccc2)=C(N2CCCCC2)C(=O)c2ccccc21 | -1.08%
9 | O=C1C(Cl)=C(Nc2ccccc2)C(=O)c2ccccc21 | -1.42%
10 | CCCCNC1=CC(=O)C(=O)c2ccccc21 | 1.34%
11 | Cc1ccc(NC2=C(Cl)C(=O)c3ccccc3C2=O)cc1 | -1.97%
12 | O=C1C=C(Nc2ccccc2C(=O)O)c2ccccc2C1=O | 1.72%
13 | O=C(c1cc(-c2ccc(Cl)cc2)n(-c2ccc(Cl)c(Cl)c2)n1)N1CCOCC1 | -1.31%
14 | Cc1ccc(OCC(=O)Nc2cccc3nsnc23)c(C)c1 | 7.75%
15 | COCOc1ccc(C=O)cc1OCOC | -3.9%
16 | COc1cc(Cl)c(C)cc1NC(=O)c1ccc(S(C)(=O)=O)cc1 | 3.38%
17 | CCOc1cc(C=O)ccc1OS(=O)(=O)c1ccc(NC(C)=O)cc1 | 5.36%
18 | COc1ccc(CN2C(=O)c3oc4ccccc4c(=O)c3C2c2ccc(O)c(OC)c2)cc1 (centres undefined) | -7.03%
19 | Cc1onc(-c2cccc(Cl)c2Cl)c1C(=O)O/N=C(\N)c1ccc([N+](=O)[O-])o1 | 67%
20 | O=c1nc(NCc2ccco2)sc2ncccc12 | -7.68%
21 | O=C1c2ccc(Oc3ccc4c(c3)C(=O)N(CCCCO)C4=O)cc2C(=O)N1CCCCO | -9.34%
22 | Cc1ccc2c(c1)C(=O)N(CCCCO)C2=O | -0.27%
23 | COCCNC(=O)c1ccc2c3n(nc2c1)-c1ccc(Cl)cc1CO3 | -12.9%
24 | CCOC(=O)c1sc(NC(=O)CCN2CCC(C)CC2)c(C(=O)OCC)c1C | 5.65%
25 | O=C(COc1ncnc2ccccc12)c1ccc2c(c1)OCCO2 | -5.58%

Row | Compound | inhibition
26 | O=C(O)[C@H]1CCCC[C@H]1C(=O)Nc1ccc(Nc2ccccc2)cc1 | 3.28%
27 | O=C(O)C1CC=CCC1C(=O)Nc1ccccc1 (centres undefined) | -3.59%
28 | CCCc1cc(=O)n2[nH]c(NCc3ccc(OC)c(OC)c3)nc2n1 | 3.17%
29 | Cc1ccc(C)c(NC(=O)C(Sc2ncnc3ccccc23)c2ccccc2)c1 (centres undefined) | -1.19%
30 | COc1ccc(NC(=O)c2cccc(OC(F)F)c2)cc1Cl | 0.2%
31 | CCOc1ccc(NS(=O)(=O)c2cc(NC(=O)c3ccc(C)cc3)ccc2Cl)cc1 | 11.8%
32 | O=C(Nc1ccc(OC(F)F)c(Cl)c1)c1cccc(OC(F)F)c1 | 10.2%
33 | CC(NC(N)=O)C(=O)Nc1ccc(Cl)c(S(=O)(=O)Nc2ccc(Cl)cc2)c1 (centres undefined) | 0.16%
34 | CCOC(=O)c1cc(NC(=O)NCc2ccco2)c(C)nc1C | -7.42%
35 | O=c1cc(N2CCCCC2)c2ccccc2o1 | -1.79%
36 | CCOc1cc(CN2CCN(c3cccc(C(F)(F)F)c3)CC2)ccc1O | -11.9%
37 | CCC/C=N/NC(=O)c1cccc(Br)c1 | 7.16%
38 | O=C(CSc1nc(-c2ccccc2Cl)ns1)Nc1ccc2c(c1)OCO2 | 98.8%
39 | COc1ccc(-c2nsc(SCC(=O)NCc3ccc4c(c3)OCO4)n2)cc1 | 6.74%
40 | Cc1ccccc1-c1nsc(SCC(=O)Nc2ccc3c(c2)OCO3)n1 | 16.3%
41 | Cc1ccc(-c2nsc(SCC(=O)NCc3ccc4c(c3)OCO4)n2)cc1 | 13.2%
42 | Cc1ccc(NC(=O)C2CCCN(C(=O)c3ccc(Cl)cc3)C2)cc1C (centres undefined) | 2.5%
43 | CC1=NN(C(=O)c2ccco2)C(O)(c2ccccc2)C1 (centres undefined) | -2.5%
44 | CC(=O)c1cccc(N(CC(=O)N2CCCCC2)S(C)(=O)=O)c1 | 1.7%
45 | CCOc1cc(NC(=S)NCC2CCCO2)c(OCC)cc1NC(=O)c1ccc(F)cc1 (centres undefined) | 1.9%
46 | COc1ccc(-c2[nH]ncc2CNCCn2cccn2)c(F)c1 | -7%
47 | COc1ccccc1OCC(O)CNCc1ccc2c(c1)OCO2 (centres undefined) | -7.62%
48 | Cc1[nH]n(-c2ccccc2)c(=O)c1C=NCCc1ccccc1 | 0.59%
49 | CCCCN=Cc1c(C)[nH]n(-c2ccccc2)c1=S | -2.18%
50 | CS/C(=C\[N+](=O)[O-])Nc1ccc(F)cc1 | 3.42%

Row | Compound | inhibition
51 | O=C(CN1CCCc2ccccc21)NC(=O)NC1CCCCC1 | 6.06%
52 | O=C(NC(Nc1nc2ccc([N+](=O)[O-])cc2s1)(C(F)(F)F)C(F)(F)F)c1cccnc1 | 5.87%
53 | O=C(NC(Nc1nc2ccccc2s1)(C(F)(F)F)C(F)(F)F)c1ccccc1 | -8.04%
54 | Cc1cc2nnc(SCC(=O)NCc3cccs3)n2c(N)n1 | -5.08%
55 | COc1ccc(-c2nn(-c3ccccc3)cc2/C=N/NC(N)=S)cc1OC | 2.96%
56 | COc1ccc(-c2nn(-c3ccccc3)cc2/C=N/n2cnnc2)cc1OC | -15.3%
57 | CCCn1nnnc1NC(=O)COc1ccc(CC)cc1 | 0.65%
58 | CC(=O)N1N=C(c2cccnc2)OC1c1ccccc1Cl (centres undefined) | 2.68%
59 | NC(=O)c1ccc(NC(=O)COC(=O)/C=C/c2cccs2)cc1 | -2.1%
60 | Cc1ccc(NC(=O)COC(=O)/C=C/c2cccs2)cc1 | -0.47%
61 | CCCCC(=O)Nc1cccc(NC(=O)CC)c1 | 3.01%
62 | COc1ccc(N/C(C)=C/C(=S)Nc2ccccc2)cc1 | 29.2%
63 | O=C(CS)Nc1ccc2ccccc2c1 | -9.08%
64 | CCCCC(=O)Nc1ccc(C)c(O)c1 | 2.73%
65 | CC(C)CC(=O)Nc1ccc2ccccc2c1 | 85.1% and -4.53%
66 | C/C(=C\C(=S)Nc1ccccc1)Nc1ccccc1 | 4.78%
67 | O=S(=O)(CCOc1ccccc1)c1nc2ccccc2[nH]1 | -6.66%
68 | COCCCn1c(SCC(=O)Nc2nc3ccccc3s2)nnc1-c1ccoc1C | 4.35%
69 | Cc1cc(C)c(S(=O)(=O)N2CCCCC2)c(C)c1N(C)S(=O)(=O)c1ccc(Cl)cc1 | 1.13%
70 | CCOc1nc(C)ccc1-c1noc(CC)n1 | -1.19%
71 | CCOC(=O)C1CSC(CC(=O)Nc2ccc(Cl)cc2)C(=O)N1 (centres undefined) | -6.13%
72 | OC1(CNCc2cn[nH]c2-c2cc3ccccc3o2)CCCCC1 | -6.25%
73 | COc1cccc(-n2c(SCc3c(C)noc3C)nnc2-c2cccc(S(=O)(=O)N(C)C)c2)c1 | 4.97%
74 | Cc1ccccc1OCc1csc(N)n1 | 3.59%
75 | CN=C(C)c1c(O)c2ccccc2oc1=O | -1.28%

Row | Compound | inhibition
76 | CC(C)N(C(=O)Cn1c(SCC(=O)Nc2nccs2)nc2ccccc21)C(C)C | 0.44%
77 | CC(=O)N1N=C(c2cccc(Br)c2)OC12CCCC2 | -8.1%
78 | CCOC(=O)CS(=O)(=O)c1ccc2ccccc2c1 | -12.2%
79 | CC(=O)Nc1ccc2ccccc2c1 | 12.4%
80 | CC(=O)CC(=O)Nc1ccc(Nc2ccccc2)cc1 | 6.81%
81 | CCC(=O)Nc1ccc(-c2csc(C)n2)cc1 | 45.9%
82 | Cc1nc(-c2ccc(NC(=O)CC(C)C)cc2)cs1 | 31.2%
83 | CCOC(=O)C(C(=O)OCC)C(Nc1ccccc1)c1ccccc1 (centres undefined) | 1.08%
84 | O=C(Nc1ccc(Cl)c([N+](=O)[O-])c1)ONC1=NCCCCC1 | 0.03%
85 | CCCNC(=O)NC(=O)CN1C(=O)NC(C)(c2ccc(C)cc2)C1=O (centres undefined) | -1.35%
86 | CC(C(N)=O)N1C(=O)C2C3C=CC(C3)C2C1=O (centres undefined) | -3.12%
87 | Cc1ccc(-c2cc(C(=O)NCc3cccnc3)no2)cc1 | 3.89%
88 | Cc1ccc(NC(=S)NCCc2c[nH]c3ccccc23)c(C)c1 | 4.17%
89 | Cc1nn(C)cc1/C=C/C(=O)c1cccs1 | 2.82%
90 | Cc1c(/C=C/C(=O)c2cccs2)cnn1C | -1.78%
91 | CCN(CC)C(=S)SCC(=O)Nc1ncc2c(n1)CC(C)(C)CC2=O | 1.56%
92 | CC(=O)C1=C(C)NC(SCC(=O)c2ccc(Cl)cc2)=C(C#N)C1c1ccco1 (centres undefined) | 50%
93 | CC(=O)C1=C(C)NC(SCc2ccc(C#N)cc2)=C(C#N)C1c1ccco1 (centres undefined) | -1.27%
94 | CCOc1ccccc1NC(=O)CSC1=C(C#N)C(c2ccco2)C(C(=O)Nc2nc3ccccc3s2)=C(C)N1 (centres undefined) | 49.1%
95 | CC1=C(C(=O)Nc2ccccc2)C(c2ccco2)C(C#N)=C(SCC(=O)Nc2cccc(C)c2C)N1 (centres undefined) | 4.09%
96 | CC(=O)C1=C(C)NC(SCC(N)=O)=C(C#N)C1c1ccco1 (centres undefined) | -4.99%
97 | CC(=O)C1=C(C)NC(SCC(=O)c2cc(Cl)ccc2Cl)=C(C#N)C1c1ccco1 (centres undefined) | 15.3%
98 | CC(=O)C1=C(C)NC(SCC(=O)c2ccc(Cl)cc2Cl)=C(C#N)C1c1ccco1 (centres undefined) | 12.4%
99 | CC(=O)C1=C(C)NC(SCC(=O)c2ccccc2)=C(C#N)C1c1ccco1 (centres undefined) | 43.6%
